The record followed here is PubChem BioAssay.

The nature of test [1]: resazurin metabolic signal in HepG2 cells – cell-based, resazurin fluorescence, 24 h, PK04 Diversity Set, profiling panel (AID 1172). Note: test concentration not given here. The conditions noted are these: HepG2 viability, higher = more signal. (The colour change of resazurin is a common sign of viable cells or microbes.)
Test [2] can be described thus: budding yeast growth changes without added modifier – OD600, strain BY4716, 24 h, basal condition, primary screen (AID 1173). As to conditions: S. cerevisiae BY4716 growth, OD600, 24 h; higher = more signal, called active from +8 up or from −8 down.
Test [3] in a line: viability profiling in MM1S myeloma cells – cell-based, resazurin fluorescence, basal, 24 h, PK04 Diversity Set, profiling panel (AID 1174). Note: test concentration not given here. The conditions noted are these: higher = more signal, called active from +8 up or from −8 down.
Test [4] has as its target Dihydroorotate dehydrogenase (quinone), mitochondrial (Plasmodium falciparum (isolate 3D7)) (UniProt Q08210). Description: inhibition of P. falciparum DHODH – biochemical, C-terminal His tag, absorbance 600 nm, primary screen (AID 1175).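 Note: recombinant parasite enzyme with a five histidine tag at its C terminus; test concentration not given here.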 The conditions noted are these: PfDHODH enzyme, DCIP absorbance 600 nm; higher = more signal, called active from +8 up or from −8 down.
Test [5] in a line: inhibition of PAO1 biofilm formation – strain PAO1, LB-PBS medium, absorbance 600 nm, primary screen (AID 1176). Note: test concentration not given here. The conditions noted are these: P. aeruginosa PAO1 growth/biofilm, A600, 12 h; higher = more signal.
The nature of test [6]: growth modulation of vineyard yeast isolate – strain RM11-1a, OD600, basal, 24 h, primary screen (AID 1177).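 Note: cultures grown under basal conditions with no added stressor; test concentration not given here.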 The conditions noted are these: S. cerevisiae RM11-1a growth, OD600, 24 h; higher = more signal, called active from +8 up or from −8 down.
The nature of test [7]: growth of efflux-deficient E. coli DRC39 – strain DRC39, OD650, 24 h, E. coli filamentation inducers, primary screen (AID 1178).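 Note: growth measured as culture turbidity by optical density at 650 nm; test concentration not given here.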 As to conditions: E. coli DRC39 acrAB, higher = more signal, called active from +8 up or from −8 down.
A short description of test [8]: growth of efflux-deficient E. coli DRC39 – strain DRC39, OD650, 48 h, E. coli filamentation inducers, primary screen (AID 1179).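 Note: screen aims at cell division blockers that make cells filament.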 The conditions noted are these: E. coli DRC39 delta-acrAB growth, higher = more signal, called active from +8 up or from −8 down.
A short description of test [9]: viability profiling in RPMI8226 myeloma cells – cell-based, resazurin fluorescence, basal, 24 h, PK04 Diversity Set, profiling panel (AID 1180).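 Note: RPMI8826 multiple myeloma cell line at 5000 cells per well; test concentration not given here.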 As to conditions: higher = more signal.
The target in test [10] is E3 ubiquitin-protein ligase XIAP (Homo sapiens) (UniProt P98170). The test can be described thus: small molecules binding XIAP protein – biophysical, small-molecule microarray, fluorescence 635 nm, primary screen (AID 1181).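 Note: score merges 667 nm emission and signal to noise over triplicate slides.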 The conditions noted are these: higher = more signal.
Sequence of E3 ubiquitin-protein ligase XIAP (Homo sapiens) (P98170 whole entry, looked up): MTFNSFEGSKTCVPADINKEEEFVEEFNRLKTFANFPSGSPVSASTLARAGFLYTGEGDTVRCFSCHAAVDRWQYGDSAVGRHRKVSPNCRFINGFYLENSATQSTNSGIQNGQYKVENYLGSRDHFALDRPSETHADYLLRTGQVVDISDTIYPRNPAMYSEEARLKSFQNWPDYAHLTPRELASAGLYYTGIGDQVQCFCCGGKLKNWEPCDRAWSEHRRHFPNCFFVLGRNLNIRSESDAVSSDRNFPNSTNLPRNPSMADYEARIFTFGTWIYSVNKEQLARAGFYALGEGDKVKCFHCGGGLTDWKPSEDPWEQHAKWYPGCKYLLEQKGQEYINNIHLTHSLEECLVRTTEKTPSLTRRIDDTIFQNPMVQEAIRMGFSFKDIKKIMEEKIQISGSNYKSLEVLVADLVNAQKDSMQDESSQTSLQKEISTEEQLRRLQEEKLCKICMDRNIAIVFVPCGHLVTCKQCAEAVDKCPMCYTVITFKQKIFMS

Active and inactive are the calls of the source. Unless noted, the rule behind the calls is not given here.

Sequence of Dihydroorotate dehydrogenase (quinone), mitochondrial (Plasmodium falciparum (isolate 3D7)) (Q08210 whole entry, looked up): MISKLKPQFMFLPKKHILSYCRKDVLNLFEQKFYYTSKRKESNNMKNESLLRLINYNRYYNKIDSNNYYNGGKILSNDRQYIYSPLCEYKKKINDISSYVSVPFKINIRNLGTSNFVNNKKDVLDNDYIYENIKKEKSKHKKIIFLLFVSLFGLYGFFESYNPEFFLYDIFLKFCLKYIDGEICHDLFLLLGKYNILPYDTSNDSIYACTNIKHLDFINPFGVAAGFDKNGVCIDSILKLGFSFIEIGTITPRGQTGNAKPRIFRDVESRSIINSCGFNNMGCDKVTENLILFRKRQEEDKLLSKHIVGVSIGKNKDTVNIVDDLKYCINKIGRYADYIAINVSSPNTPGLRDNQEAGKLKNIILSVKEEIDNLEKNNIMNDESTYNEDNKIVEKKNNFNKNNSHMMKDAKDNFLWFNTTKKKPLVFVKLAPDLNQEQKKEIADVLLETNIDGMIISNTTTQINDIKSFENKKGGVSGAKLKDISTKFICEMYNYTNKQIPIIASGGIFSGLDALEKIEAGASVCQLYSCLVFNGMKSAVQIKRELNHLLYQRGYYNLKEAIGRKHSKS

Turning to `CC(C)=CCCC(C)=CCON=C1C[C@@H](O)[C@@H](O)[C@@H]2[C@@H]3C(=O)N(C[C@@H]4CCCO4)C(=O)[C@@H]3CC[C@@H]12`, the z-score in [1] was 0.502; in [2] it was -0.242 (inactive); in [3] it was -0.041 (inactive); in test [5], -0.261 (inactive); in test [6] it was 0.348 (inactive); in test [7] it was 0.122 (inactive). In addition, the z-score in [8] was 0.511 (inactive); in test [9], 0.424. Further, the composite z-score is -0.111 (inactive) in test [4] and -0.264 in [10].
Consider `CC(=O)O[C@H]1C2=C(C(=O)[C@@H]3O[C@@H]31)[C@H]1C(C)O[C@@H]2[C@@]23C(=O)[C@@H]4O[C@@H]4[C@@H](O)C2=CO[C@H](C)[C@@H]13` (stereo not given in full), for which the z-score was 0.0072 in [1]; 0.174 (inactive) in test [2]; -1.01 (inactive) in test [3]; -0.0812 (inactive) in test [5]; -0.2 (inactive) in test [6]; 0.223 (inactive) in test [7]. Also, the z-score in test [8] was 0.186 (inactive); in [9] it was -1.12. Moreover, the values for the composite z-score in test [4] and in test [10] were -0.0495 (inactive) and -0.0454, respectively.
For the compound `CN1C(=O)C2C(C1=O)C1C=C(CCCO)C2C(c2ccc(CN3CCCC3)cc2)N1C` (stereo not given), the z-score in [1] is -1.03; in [2] it was 1.04 (inactive); in test [3], -1.78 (inactive); in test [5] it was -1.02 (inactive); in test [6], 0.626 (inactive); in test [7], -0.815 (inactive). Also, the figures for the z-score in test [8] and in test [9] were -0.296 (inactive) and -0.802, respectively. The composite z-score in test [4] was -3.89 (inactive); in test [10], 0.182.
Consider `CC(CCN1CCc2nc(-c3ccccc3)c(-c3ccccc3)cc2C1)=NO[C@H](C)c1cn([C@@H]2COC[C@H]2O)nn1`, for which the z-score in test [1] was -0.233; in test [2], -0.799 (inactive); in test [3], -0.869 (inactive); in test [5] it was 0.408 (inactive); in test [6], -0.462 (inactive); in test [7] it was 0.532 (inactive). Further, the results for the z-score in test [8] and in test [9] were 0.705 (inactive) and -0.639, respectively. The figures for the composite z-score in [4] and in [10] were -0.0119 (inactive) and 0.063, respectively.
Turning to `CN(C)c1ccc(C(O)C2C=CC3C(=O)N(c4ccccc4)C(=O)C3N2Nc2ccccc2F)cc1` (stereo not given), the z-score in [1] is -0.268; in [2], -1.77 (inactive); in test [3], -0.234 (inactive); in test [5], 0.657 (inactive); in [6], 0.545 (inactive); in [7] it was -0.853 (inactive). For the same compound, the z-score in test [8] is -1.08 (inactive); in [9], -1.02. In addition, the values for the composite z-score in test [4] and in test [10] were 1.03 (inactive) and 0.24, respectively.
For `CC(=O)OC[C@H]1O[C@H](C#CCCCc2ccccc2)C=C[C@@H]1OC(C)=O`, the z-score in test [1] was -0.22; in test [2], -2.31 (inactive); in test [3] it was -4.16 (inactive); in test [5], -0.0569 (inactive); in [6] it was 0.291 (inactive); in [7] it was 0.387 (inactive). The z-score in [8] was -0.0416 (inactive); in [9] it was -2.47. The composite z-score in test [4] was -0.791 (inactive); in test [10], 0.072.
In the case of `Cc1ccc(C2CC=C(C(=O)O)CN2S(=O)(=O)c2ccc(C)cc2)cc1` (stereo not given), the z-score in test [1] was -0.719; in test [2] it was -0.0489 (inactive); in test [3], -0.955 (inactive); in test [5], 0.396 (inactive); in test [6], 0.603 (inactive); in [7], -0.799 (inactive). The z-score in [8] was -1.52 (inactive); in [9] it was -1.54. Besides, the results for the composite z-score in [4] and in test [10] were 1.23 (inactive) and -0.102, respectively.
Take `COC(=O)[C@H]1COC(c2ccc(OCCCO)cc2)=N1`: the z-score in test [1] is -0.652; in [2] it was -0.928 (inactive); in [3] it was 0.107 (inactive); in test [5], 0.149 (inactive); in test [6], -0.286 (inactive); in [7] it was 0.057 (inactive). Further, the values for the z-score in test [8] and in test [9] were -0.645 (inactive) and 0.492, respectively. In addition, the composite z-score in test [4] was 0.335 (inactive); in test [10] it was -0.103.
For the compound `Cc1ccc(S[C@]2(C(=O)NCC(F)(F)F)CC(=O)N(Cc3ccccc3Cl)[C@@H]2c2ccc(CO)cc2I)cc1`, the z-score in test [1] was 0.305; in [2], -3.36 (inactive); in [3] it was -3.29 (inactive); in test [5] it was 0.0214 (inactive); in test [6], -0.54 (inactive); in test [7] it was 0.357 (inactive). Moreover, the z-score in [8] is 0.465 (inactive); in [9], -2.02. Moreover, the composite z-score was -0.148 (inactive) in test [4] and 0.0256 in test [10].
Consider `[N-]=[N+]=Nc1ccccc1C[C@@]1(C(N)=O)N=C(c2ccc(OCCCO)cc2)O[C@@H]1c1ccccc1`, for which the z-score was -0.501 in test [1]; -1.86 (inactive) in test [2]; -0.6 (inactive) in [3]; 0.218 (inactive) in [5]; -0.364 (inactive) in test [6]; 0.289 (inactive) in test [7]. Moreover, the z-score in test [8] was -1.01 (inactive); in [9], -0.652. Also, the composite z-score in [4] is -0.684 (inactive); in test [10], -0.0344.
With `CCOC(=O)NN=C1C[C@@H](O)[C@@H](O)[C@@H]2[C@@H]3C(=O)N(C4CCCCC4)C(=O)[C@@H]3CC[C@@H]12`, the z-score in [1] was -0.252; in test [2], 0.126 (inactive); in test [3], -0.292 (inactive); in test [5] it was 0.283 (inactive); in test [6], -0.845 (inactive); in [7], -0.959 (inactive). Also, the z-score in test [8] was -0.499 (inactive); in [9], -0.145. Further, the composite z-score in test [4] was -1.71 (inactive); in test [10], -0.102.
For the compound `CCc1cccc(NC(=O)O[C@H]2[C@H](OC(=O)Nc3ccc4c(c3)OCO4)[C@@H](OC(=O)Nc3ccc4c(c3)OCO4)[C@@H](OC)O[C@@H]2CO)c1`, the z-score in [1] is 1; in test [2], 1.04 (inactive); in test [3], -0.517 (inactive); in [5], 0.745 (inactive); in test [6] it was 1.88 (inactive); in [7] it was 1.57 (inactive). The figures for the z-score in test [8] and in test [9] were 0.494 (inactive) and -0.36, respectively. The values for the composite z-score in test [4] and in [10] were -0.0004 (inactive) and -0.173, respectively.
Regarding `C=CC[C@]1(C(=O)NCc2ccccc2)N=C(c2ccc(OCCCO)cc2)O[C@H]1c1ccccc1`, the z-score in test [1] was 0.527; in test [2], -0.127 (inactive); in [3], -0.223 (inactive); in [5], -0.193 (inactive); in test [6], 1.15 (inactive); in test [7], 0.0557 (inactive). Also, the z-score in test [8] was -0.126 (inactive); in test [9], -0.0458. In addition, the composite z-score was -0.649 (inactive) in test [4] and -0.102 in [10].
In the case of `COC(=O)CC1OC1[C@H](C)[C@@H](OC)C(C)C` (stereo not given in full), the z-score was -0.863 in test [1]; -4.59 (inactive) in test [2]; -1.91 (inactive) in [3]; 0.699 (inactive) in [5]; 0.748 (inactive) in test [6]; 0.487 (inactive) in test [7]. Further, the z-score is 0.293 (inactive) in test [8] and -1.43 in test [9]. The composite z-score in test [4] is -3.39 (inactive); in test [10], -0.313.
Turning to `CC=CC1=C(CO)[C@H](O)[C@H]2O[C@H]2[C@H]1O`, the z-score is -0.557 in test [1]; 0.977 (inactive) in test [2]; -0.667 (inactive) in test [3]; -0.47 (inactive) in [5]; 0.618 (inactive) in test [6]; -0.227 (inactive) in test [7]. Further, the z-score in [8] was -0.299 (inactive); in test [9] it was 0.0421. The composite z-score is 0.439 (inactive) in [4] and 0.0774 in [10].
`CN1C(=O)C2C=CC(C(O)c3ccc(I)cc3)N(NC(=O)OC(C)(C)C)C2C1=O` (stereo not given): the z-score was -1.11 in test [1]; 0.9 (inactive) in test [2]; -0.694 (inactive) in [3]; 0.53 (inactive) in test [5]; 0.983 (inactive) in test [6]; -0.446 (inactive) in [7]. Also, the z-score in test [8] was -0.18 (inactive); in test [9], -0.639. For the same compound, the composite z-score in test [4] is 0.0247 (inactive); in [10], 0.308.
Regarding `CC(C)NC(=O)[C@@]1(c2ccc([N+](=O)[O-])cc2)CC(=O)N(CC23CC4CC(CC(C4)C2)C3)[C@@H]1c1ccc(CO)cc1I`, the z-score is -3.37 in test [1]; -0.722 (inactive) in [2]; -4.2 (inactive) in test [3]; 0.761 (inactive) in test [5]; 0.835 (inactive) in [6]; -0.398 (inactive) in [7]. The z-score in [8] is -0.226 (inactive); in test [9] it was -4.86. Further, the composite z-score in [4] is -0.304 (inactive); in test [10], 0.0178.
In the case of `CO[C@H]1O[C@H](CO)[C@@H](OC(=O)Nc2ccc3c(c2)OCO3)[C@H](OC(=O)Nc2ccccc2-c2ccccc2)[C@@H]1OC(=O)Nc1ccccc1-c1ccccc1`, the z-score is -0.659 in test [1]; 1.42 (inactive) in [2]; -0.443 (inactive) in [3]; 1.14 (inactive) in [5]; 2.33 (inactive) in [6]; -0.243 (inactive) in test [7]. Besides, the z-score was -0.0545 (inactive) in [8] and -0.427 in test [9]. The composite z-score in [4] was 0.237 (inactive); in [10] it was 0.28.
